KB-V1 cytotox – qHTS assay for MDR1-selective chemotherapeutics: Primary screen using the drug-selected MDR subline cells KB-V1. KB-V1 MDR cells viability, CellTiter-Glo, 72 h. Potency, µM (top dose mostly 46.1 µM), hits mostly cytotoxic. actives 3.4% (n = 400,000). AID 1347076, 2019; further: nearly all actives have a fitted effect of over 60% in size
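qHTS viability screen in drug-selected KB-V1 MDR cells: 72 h compound treatment at 37 degrees C, ATP luminescence end point.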
SW480 rereplic – A quantitative high throughput screen for small molecules that induce DNA re-replication in SW480 colon adenocarcinoma cells; actives 1.8% (n = 340,000); SW480 DNA re-replication, Hoechst DNA content imaging, 48 h; Potency, µM (doses to about 46.1 µM), hits mostly activators; AID 624297, 2012; further: nearly all actives have a fitted effect of over 55% in size
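Quantitative HTS format with DMSO vehicle controls; 48 hr drug incubation at 37 C, then 40 min Hoechst staining and scanning imager measurement at 405 nm excitation.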
MCF10A rereplic – A quantitative high throughput screen for small molecules that induce DNA re-replication in MCF 10a normal breast cells | Potency, µM (top dose mostly 46.1 µM), hits mostly activators | actives 2.9% (n = 350,000) | MCF 10A DNA re-replication, Hoechst nuclear intensity, 48 h; further: nearly all actives have a fitted effect of over 50% in size
KB-3-1 tox – qHTS assay for MDR1-selective chemotherapeutics: Primary screen using the parental adenocarcinoma cell KB-3-1; KB-3-1 viability, CellTiter-Glo ATP luminescence, 72 h; actives 1.4% (n = 400,000); Potency, µM (doses to about 46.1 µM), hits mostly cytotoxic; further: nearly all actives have a fitted effect of over 60% in size
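Parental KB-3-1 adenocarcinoma cells in phenol-red-free DMEM with 10% FBS were pin-treated with compounds at several concentrations, incubated 72 h at 37 °C, and viability read by CellTiter-Glo luminescence; concentration-effect curves were fitted after normalization.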
ELG1 DNA repair – qHTS screen for small molecules that inhibit ELG1-dependent DNA repair in human embryonic kidney (HEK293T) cells expressing luciferase-tagged ELG1. actives 2.3% (n = 330,000). AID 504467, 2011. HEK293T ELG1-luciferase reporter, luminescence, 16 h; DNA damage induced by 5-fluorouridine. Potency, µM (titrated, usually from 46.1 µM), most hits filed as inhibitors; further: nearly all actives have a fitted effect of over 55% in size
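Luminescence from the luciferase reporter, measured 30 min after ONE-Glo reagent at room temperature, was the read-out. Beforehand, 2,000 cells per well were exposed for 16 hr at 37 °C to 5-fluorouridine together with compound or vehicle.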
Large screens that a line does not name were inactive; ! = a repeat was not active. Only some compounds are listed: those with a hit (about 8.1% of all), similar ones and a draw of the others. The call rests on the fitted dose curve; in most records, active means well fitted curve in the direction sought with a large enough effect; inconclusive means small, poorly fitted or top-dose-only effect, or another doubt; inactive means no such curve, though single readings can be large; an effect the other way counts as inactive or inconclusive.

O=C(CCS(=O)(=O)c1ccccc1)Nc1nc(-c2cccs2)cs1	KB-V1 cytotox 23.1µM, SW480 rereplic inconclusive, MCF10A rereplic inconclusive, ELG1 DNA repair inconclusive
O=C(c1ccc(S(=O)(=O)N2CCOCC2)cc1)N1CCN(c2ccccn2)CC1	MCF10A rereplic 1.46µM
CC(C)(C)NC(=O)C(c1ccco1)N(C(=O)Cn1nnc(-c2ccc(F)cc2)n1)c1ccccc1F (stereo not given)	KB-V1 cytotox 18.4µM, SW480 rereplic inconclusive, ELG1 DNA repair inconclusive
O=C(COC(=O)c1ccccc1)Nc1ncc([N+](=O)[O-])s1	none
CCCn1nnc(NC(=O)COc2ccc(Cl)cc2)n1	none (no result: ELG1 DNA repair)
COc1cc(/C=C2/C=Cc3ccccc32)ccc1N(C)C	KB-3-1 tox inconclusive (no result: SW480 rereplic, MCF10A rereplic, ELG1 DNA repair)
Cc1ccc(CN2CC(C(=O)N3CCN(S(=O)(=O)c4cc(C)ccc4C)CC3)CC2=O)cc1 (stereo not given)	none
CCc1ccc2nc(N(CCCN(C)C)C(=O)c3ccc(S(=O)(=O)N(C)C4CCCCC4)cc3)sc2c1	SW480 rereplic inconclusive, MCF10A rereplic 18µM, KB-3-1 tox inconclusive
CN(C)/C=C/C(=O)c1ccc(Br)cc1	MCF10A rereplic inconclusive, ELG1 DNA repair inconclusive
CCC(C)NC(=O)C(=O)Nc1c2c(nn1-c1ccccc1)CS(=O)(=O)C2 (stereo not given)	none (no result: SW480 rereplic, MCF10A rereplic, ELG1 DNA repair)
COc1cccc(NC(=O)COc2ncnc3sc(C)c(C)c23)c1	none
CCCCC[C@@H](C)N1C[C@@H](COCc2ccccc2)Oc2cc(N3CCC[C@@H]3CO)ccc2S1(=O)=O	KB-V1 cytotox 16µM, KB-3-1 tox inconclusive (no result: SW480 rereplic, MCF10A rereplic, ELG1 DNA repair)
COc1cc(C(=O)NC2CCN(C)CC2)ccc1Nc1ncc2c(n1)N(CCc1ccccc1)CCC(=O)N2C	SW480 rereplic 0.21µM, MCF10A rereplic 9.2µM, KB-3-1 tox inconclusive (no result: ELG1 DNA repair)
COc1ccc(NC(=O)CNC(=O)Cn2ccc3ccccc3c2=O)cc1OC	none (no result: SW480 rereplic, MCF10A rereplic, ELG1 DNA repair)
O=C(Nc1nc2ccccc2s1)C1CCN(S(=O)(=O)c2cc([N+](=O)[O-])ccc2Cl)CC1	KB-V1 cytotox 13µM, SW480 rereplic inconclusive, KB-3-1 tox 2.3µM
CCSc1ncnc2c1oc1ccccc12	ELG1 DNA repair inconclusive
O=C(O)CN(CCN(CC(=O)O)CC(=O)O)CCN(CC(=O)O)CC(=O)O	SW480 rereplic 24µM! (no result: KB-V1 cytotox, KB-3-1 tox, ELG1 DNA repair)
CCN1C(=O)S/C(=C/c2ccc(Sc3nc4ccccc4[nH]3)o2)C1=O	KB-V1 cytotox inconclusive, SW480 rereplic 1.5µM, MCF10A rereplic inconclusive, ELG1 DNA repair 12µM
O=C(CCN1C(=O)/C(=C\c2ccccc2)SC1=S)N1CCCCC1	MCF10A rereplic inconclusive, KB-3-1 tox inconclusive, ELG1 DNA repair inconclusive
Cc1nn(Cc2ccc(Cl)cc2Cl)c(C)c1NC(=O)c1sc2ccccc2c1Cl	none
O=C(O)/C=C/c1ccc2ccccc2c1	none (no result: SW480 rereplic, MCF10A rereplic, ELG1 DNA repair)
COc1ccc(OC)c(CCNC(=O)CS(=O)(=O)Cc2nc(-c3cccc(Cl)c3)oc2C)c1	KB-3-1 tox inconclusive (no result: SW480 rereplic, MCF10A rereplic, ELG1 DNA repair)
O=C(Nc1cccc(Cl)c1)N(Cc1nc2ccccc2c(=O)[nH]1)Cc1cccs1	KB-V1 cytotox 16.4µM, ELG1 DNA repair inconclusive
Cc1cc(=O)oc2cc(OCC(=O)NCCc3c[nH]c4ccc(F)cc34)ccc12	KB-V1 cytotox inconclusive, SW480 rereplic 13µM, ELG1 DNA repair inconclusive
Cc1ccc(-n2c(Cl)c(Cl)nc(Cl)c2=O)cc1	SW480 rereplic 8.2µM, MCF10A rereplic 1.84µM, KB-3-1 tox inconclusive, ELG1 DNA repair 6.51µM
CCN(CC)S(=O)(=O)c1cc(C)ccc1SC	SW480 rereplic 23µM
COc1ccc(C(CCNCc2ccc(OC)c(OC)c2)c2ccc(F)cc2)cc1 (stereo not given)	SW480 rereplic inconclusive, ELG1 DNA repair inconclusive
COC(=O)c1cc2sccc2n1Cc1nc(-c2cccc(Br)c2)oc1C	KB-V1 cytotox inconclusive (no result: SW480 rereplic, MCF10A rereplic, ELG1 DNA repair)
COc1ccc(N2CCN(C(=O)CSc3ccc(C)cc3)CC2)cc1	KB-V1 cytotox inconclusive
O=C(NCCCN1CCOCC1)c1cccc(S(=O)(=O)N2CCOCC2)c1	none
O=C1NC(Cc2c[nH]c3ccccc23)C(=O)N1Cc1ccccc1 (stereo not given)	none
N#CCc1ccccc1C(=O)OCC(=O)N(Cc1ccccc1)Cc1ccccc1	ELG1 DNA repair inconclusive
CCc1nc2sc(C#N)c(N)c2c2c1CCCC2	none (no result: ELG1 DNA repair)
CCOc1ccc(/C=N/NC(=O)c2c(C)n(C)c3ccc(OC)cc23)cc1	KB-V1 cytotox 13µM, SW480 rereplic inconclusive, MCF10A rereplic 12µM, KB-3-1 tox 8.2µM, ELG1 DNA repair inconclusive
COc1ccc(C=O)cc1COc1ccc([N+](=O)[O-])c(C)c1	SW480 rereplic 15µM, MCF10A rereplic inconclusive
CC12CCC(C(=O)N3CCCc4ccccc43)(CC1=O)C2(C)C (stereo not given)	KB-V1 cytotox 16µM
O=C(c1ccc(N2CCN(C(=O)c3cccc(F)c3)CC2)cc1)c1cccc(F)c1	KB-V1 cytotox 4.11µM, MCF10A rereplic inconclusive, ELG1 DNA repair inconclusive
COc1cccc(N2CCN(Cc3nc4scc(-c5ccccc5)c4c(=O)[nH]3)CC2)c1	KB-V1 cytotox 9.2µM, SW480 rereplic inconclusive, MCF10A rereplic 10.3µM, KB-3-1 tox inconclusive, ELG1 DNA repair inconclusive
CN(C)CCN1CCN(C2CN(Cc3ccc(F)cc3)S(=O)(=O)C2)CC1 (stereo not given)	none (no result: SW480 rereplic, MCF10A rereplic, ELG1 DNA repair)
O=C(c1ccc2c3n(nc2c1)-c1ccccc1CO3)N1CCCCC1	KB-V1 cytotox 10.3µM, KB-3-1 tox 9.2µM, ELG1 DNA repair inconclusive
COc1cccc(/C=N/n2c(=S)n(C)c3ccccc32)c1OC	none
Cc1ccc(C(=O)c2oc3ccccc3c2NC(=O)c2cc(-c3ccc(Cl)cc3)on2)cc1	none (no result: SW480 rereplic, MCF10A rereplic, ELG1 DNA repair)
CCC(=O)N1CCC1(C)C(=O)Nc1ncc(C)s1 (stereo not given)	none (no result: SW480 rereplic, MCF10A rereplic, ELG1 DNA repair)
COc1cc2c(cc1OC)C1=C(C#N)CCC(=O)N1CC2	KB-V1 cytotox 4.6µM, KB-3-1 tox 16µM
CCOC(=O)C1CCCN(C(=O)C2CCN(S(=O)(=O)c3cccs3)CC2)C1 (stereo not given)	KB-3-1 tox 20.6µM
CCOc1ccc(NC(=O)Cc2ccc(-n3c(C)nc4cccnc43)cc2)cc1	none (no result: SW480 rereplic, MCF10A rereplic, ELG1 DNA repair)
O=C(C1CCCN(S(=O)(=O)c2ccccc2)C1)N1CCCc2ccccc21 (stereo not given)	MCF10A rereplic inconclusive, ELG1 DNA repair 23µM
COc1ccc(C(=O)c2cnc3ccccc3c2-c2ccccc2)cc1	KB-V1 cytotox 18µM, SW480 rereplic inconclusive, MCF10A rereplic 18µM, KB-3-1 tox 23µM, ELG1 DNA repair inconclusive
Cc1nn2c(-c3ccc(S(=O)(=O)N4CCN(C)CC4)o3)nnc2c2ccccc12	ELG1 DNA repair inconclusive

Screening data deposited in PubChem BioAssay by National Center for Advancing Translational Sciences (NCATS).
